# Wnt bcat act: Wnt/beta-catenin pathway activation; Wnt/beta-catenin reporter cell assay, activator, plate reader; activation, % at 9.35 µM; hit rate 1.2% among 300,000; AID 743398; in the data active means activation above about 30%, passing the limit was not always enough;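 further: 0% = neutral control wells and 100% = positive control wells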
# MITF TRPM1 HTS: increases MITF-driven TRPM1 promoter luciferase signal; SK-MEL-5 TRPM1-promoter luciferase, 24 h; % of positive control, neutral wells = 0; activation, % at 12.5 µM; hit rate 0.75% among 300,000; AID 588334;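 active means mean activation of at least 80% with every replicate also reaching 80%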;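 further: 0% = neutral control wells and 100% = parthenolide positive control wells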
# Dyrk1A ADPGlo: inhibitors of rat Dyrk1A kinase; Q63470; ADP-Glo luminescence, NFATc1 peptide; inhibition, % at 12.5 µM; hit rate 0.43% among 310,000; AID 504441;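 further: plate controls were vehicle with enzyme for no effect and no enzyme for full effect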
# miR-122 sensor: blocks miR-122 activity in Huh7 sensor cells; Huh7 miR-122 Renilla luciferase sensor, 48 h; neutral wells = 0, positive control = 100; activation (reporter increase), % at 12.5 µM; hit rate 0.3% among 340,000; AID 602342;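 active means mean replicate activation score at least 90 and every replicate individually at or above 90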;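 further: higher luciferase means less miR-122 activity so hits act as miR-122 inhibitors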
# GSIS activator: primary screen for activators of insulin secretion dependent on glucose, INS-1E cells, GLuc reporter luminescence; INS-1E GLuc reporter insulin secretion, 2-3 h; activation, % at 16.6 µM; hit rate 0.61% among 370,000;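 active means lowest replicate activation of at least 40%, so every replicate reaches that level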;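 further: 0% = median of neutral control wells and 100% = median of IBMX positive control wells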
# NSD2 HMT inh: inhibitors of human histone methyltransferase NSD2 | O96028 | NSD2 peptide methylation, AlphaScreen, 120 min | inhibition, % at 12.5 µM | hit rate 0.54% among 310,000 | AID 743445
# Alpha artifact: AlphaScreen assay artifact in NSD2 counter-screen; shares compounds with NSD2 HMT inh; AlphaScreen artifact counterscreen, preloaded methylated H4 peptide; AC35, µM (highest dose often 10 µM), for inactives: top-dose activity change, negative = signal loss; hit rate 9.4% among 1,500; call rule not given here
# * hit, by the source's call; / = no result shown; [ ] = dose if it differs, or a comment. The list is not random: actives were taken first. Their share in the collection is about 2.4%. Unless noted, no stated cut-off is given here; in the data, active means inhibition above about 50%; inactive means the rest.
SMILES,Wnt bcat act,MITF TRPM1 HTS,Dyrk1A ADPGlo,miR-122 sensor,GSIS activator,NSD2 HMT inh,Alpha artifact
CCC(=O)N1CC2(CN(Cc3ccc(F)cc3)C2)c2c(n(C)c3cc(OC)ccc23)[C@@H]1CO,/,/,/,/,3,/,/
CCN1CCN(c2nc(Nc3ccccc3)nc(N)c2[N+](=O)[O-])CC1,/,6,-2,-2,51,28,/
CC(/C=C1\SC(=S)N(NS(=O)(=O)c2ccccc2)C1=O)=C\c1ccccc1,-2,11,-7,4,-20,55*,-10%
COc1cccc(CN(C)C[C@@H]2OCc3cn(nn3)CCCC(=O)N([C@H](C)CO)C[C@H]2C)c1,/,/,/,4[16.7 µM],0,/,/
c1ccc2c(c1)COc1c3ncccc3nn1-2,7,/,/,-1,5,/,/
CCS(=O)(=O)N1CC(=O)N2[C@H](CO)[C@@H](c3ccc(C#CCC(C)C)cc3)[C@H]2C1,/,/,/,/,4,/,/
CN(C)C(=O)c1ccc(-c2ccc3c(c2)[C@@H]2[C@@H](CCN2C(=O)c2ccc4c(c2)OCO4)[C@@H](CO)N3)cc1,/,/,/,-23[16.7 µM],2,/,/
CC(C)CN(C(=O)COC(=O)c1cccs1)c1c(N)n(Cc2ccccc2)c(=O)[nH]c1=O,-2,/,/,/,-26,-3,/
O=C(/C=C/c1ccc(-c2ccccc2)cc1)NCc1cccnc1,4,26,3,/,0,62*,-2%
Cc1cccc(NC(=O)C2CCN(C(=O)NCc3ccccc3)CC2)c1C,0,-15,3,-3,-10,66*,0%
COCC(=O)Nc1ccc2c(c1)[C@@H]1C[C@@H](CC(=O)NCCN3CCCCC3)O[C@@H](CO)[C@@H]1O2,/,/,/,3[16.7 µM],-2,/,/
O=C(C[C@H]1CC[C@@H]2[C@H](COC[C@H](O)CN2C(=O)Nc2cc(Cl)cc(Cl)c2)O1)NCC1CCCCC1,/,/,/,-1[16.7 µM],-26,/,/
COC(=O)c1ccccc1-c1ccc(C(c2c(C)[nH][nH]c2=O)c2c(C)[nH][nH]c2=O)o1,/,-3,5,/,-17,196*,1%
Cc1cccc(N(CC(=O)NC(C)(C)C)C(=O)CS(=O)CC(=O)Nc2ccc3c(c2)OCO3)c1 (centres undefined),0,/,-2,/,4,52*,3%
O=C(Nc1nc(-c2ccc(Cl)cc2)cs1)NC1CCCCC1,/,-7,-9,3,7,0,/
COc1cccc(S(=O)(=O)N2CCCCN3[C@H](CO)[C@@H](c4ccc(C#CC5CC5)cc4)[C@@H]3C2)c1,/,/,/,-8[16.7 µM],-2,/,/
CCc1nc2ccc(C)cc2c(C(=O)NC2CCCCC2C)c1C (centres undefined),/,-4,-1,44,/,75*,-2%
Cn1c(SCc2ccccc2C#N)nc2ccccc2c1=O,-2,-6,7,-2,2,100*,-2%
CCN(CC)CCCN(Cc1cc2cc3c(cc2[nH]c1=O)OCCO3)C(=O)Nc1ccccc1,-6,17,3,-4,/,93*,2%
COc1ccccc1-c1ccc([C@H]2[C@@H](CO)N[C@@H]2CNC(=O)C2CCCC2)cc1,/,/,/,/,10,/,/
NS(=O)(=O)c1ccc(N/N=C/C=C/c2ccccc2[N+](=O)[O-])cc1,25,64,3,3,-6,5,/
CCCn1c(C)nc2c(c1=O)c1nc3ccccc3nc1n2-c1ccccc1,1,10,-20,-4,4,54*,1%
COc1cc(/C=C/C(=O)OCC(=O)NNC(=O)c2cc(Cl)ccc2OC)ccc1O,-1,2,-1,-5,-5,63*,2%
COc1ccc(C(OCC(O)CNCCc2ccc(S(N)(=O)=O)cc2)c2ccc(OC)cc2)cc1 (centres undefined),-2,-3,0,-10,-17,9,/
CN(C(=O)COC(=O)c1cccc(Cl)c1)C1CCS(=O)(=O)C1 (centres undefined),-1,7,1,-16,9,-1,/
CCCCc1ccc(NC(=O)CSc2nc(=O)n(CCN(CC)CC)c3c2CCCC3)cc1,-20,-26,/,-17,-8,66*,-3%
CSC1=NSC2=NC(=O)/C(=C\c3coc4ccccc4c3=O)C(=N)N12,5,-15,14,/,-49,74*,1%

# Compound activity as filed in PubChem.
